# Source: PubChem BioAssay
# Pf growth 96h = Primary qHTS for delayed death inhibitors of the malarial parasite plastid, 96 hour incubation; hit rate 6.9% among 320,000; AID 504834, 2011; P. falciparum luciferase reporter growth, 96 h; Potency, µM (highest dose often 28.7 µM), for the others: at the highest dose activity change, negative = inhibition, usual class: inhibitors; active = well fitted inhibition curve with a large enough effect; inconclusive = small, poorly fitted or top-dose-only effect, or another doubt; inactive = no such curve, though single readings can be large or run the other way; also: potency is read from the fitted curve at half-maximal effect; % is scaled to controls: 0 for no effect and ±100 for the full control effect
#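 Plates of compound plus infected erythrocytes (2% hematocrit, 0.05% parasitemia final) incubate 96 hours, 37 C, 5% CO2. Detection reagent added; reduced luminescence from the parasites' luciferase reporter flags inhibition.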
# CHX counter = Cycloheximide Counterscreen for Small Molecule Inhibitors of Shiga Toxin; cell reporter, cycloheximide protein synthesis inhibition counterscreen; hit rate 12% among 300,000; max response, %; in the data active = max response mostly above about 13%, no sharp cut-off; inactive = mostly below about 14%; also: read at 38.3 µM for the half of the compounds with a filed dose; 0% is about no effect
# NS1 function inh = qHTS Assay for Inhibitors of Influenza NS1 Protein Function | hit rate 0.4% among 270,000 | Potency, µM (highest dose often 46.1 µM), inactives show at the highest dose activity, positive = more growth | AID 2326, 2010; also: potency is read from the fitted curve at half-maximal effect; actives are rising curves; nearly all actives have a fitted effect of over 50% in size
#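 Growth recovery, yeast-based: influenza A NS1 expressed in S. cerevisiae causes slow growth, and suppressors are detected by OD600. The parent strain without NS1 is used as positive control.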
# Pf growth 48h = Primary qHTS for delayed death inhibitors of the malarial parasite plastid, 48 hour incubation; P. falciparum luciferase growth in erythrocytes, 48 h; Potency, µM (series often up to 28.7 µM), inactives show at the top dose activity change, negative = inhibition, most hits filed as inhibitors; hit rate 5.9% among 310,000; AID 504832, 2011; active = well fitted inhibition curve with a large enough effect; inconclusive = small, poorly fitted or top-dose-only effect, or another doubt; inactive = no such curve, though single readings can be large or run the other way; also: potency is read from the fitted curve at half-maximal effect; % is scaled to controls: 0 for no effect and ±100 for the full control effect
#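 Here the parasites carry a stable luciferase gene and grow inside erythrocytes in Albumax-based RPMI medium with compound for one erythrocytic cycle. Activity is scored as loss of luminescent signal.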
# Shiga toxin inh = A qHTS for Small Molecule Inhibitors of Shiga Toxin. Vero cells, Shiga toxin protein synthesis inhibition reporter. inhibition, % at 38.7 µM. hit rate 9.2% among 290,000. AID 2315, 2010; in the data active = inhibition mostly above about 28%, no sharp cut-off; inactive = mostly below about 43%; also: 0% is about no effect
# SARS PLpro yeast = qHTS of Yeast-based Assay for SARS-CoV PLP; S. cerevisiae expressing SARS-CoV PLpro, growth rescue; Potency, µM (doses to about 32.9 µM), inactives show at the highest dose activity, positive = growth rescue, actives largely listed as activators; hit rate 0.19% among 330,000; also: potency is read from the fitted curve at half-maximal effect; 0% is about no effect; nearly all actives have a fitted effect of over 55% in size
# * hit, by the source's call; ? = inconclusive; . = no result given. An excerpt weighted towards active compounds, which were near 21% of everything screened. Unless noted, calls follow the shape of the full dose curve.
SMILES,Pf growth 96h,CHX counter,NS1 function inh,Pf growth 48h,Shiga toxin inh,SARS PLpro yeast
Cc1nc(N2CCN(c3ccccn3)CC2)c2c(C)c(C(=O)N3CCN(c4ccc(F)cc4)CC3)sc2n1,1%,1,-31%,4.7µM*,-8,-3%
Cc1ccc(NC(=O)c2cc(N3C(=O)CCC3=O)ccc2N2CCCCC2)cc1,27%,-2,-2%,-8%,-25,0%
CCCCC(=O)Nc1ccc(N2CCN(C(=O)CC)CC2)cc1,-2%,-1,2%,11%,-1,3%
C[n+]1cccc(/C=C\c2ccc3cccc(O)c3n2)c1,.,.,-4%,.,.,.
Cc1ccc(-n2nnnc2Sc2nc([N+](=O)[O-])nn2C)cc1C,?,-1,-1%,3.3µM*,22,-11%
COc1cc(/C=C2/C(=O)N(c3ccc(Br)cc3)N=C2C)cc([N+](=O)[O-])c1O,43%,-3,5%,22%,-13,1%
O=C(O)C1CC=CCC1C(=O)N1CC=C(c2ccccc2)CC1 (stereo unspecified),1%,29*,.,22%,44*,-2%
Oc1ccccc1C1=NN(c2ccccc2)C(c2ccc(F)cc2)C1 (stereo unspecified),10µM*,6,7%,?,2,-4%
Cc1nn(CC(=O)Nc2ccc3c(c2)nc2n3CCOC2)c(=O)c2ccccc12,35%,3,-1%,.,-6,7%
CCc1ccc(OCC(=O)N(C)C)c(Br)c1,.,5,0%,-4%,1,-1%
CC(=O)NC(NC(=S)Nc1cccc(Br)c1)C(Cl)(Cl)Cl (stereo unspecified),?,0,-6%,?,-2,0%
Cc1nn(-c2ccccc2)c2nc(N)c(C#N)c(-c3ccc(C(C)(C)C)cc3)c12,4.7µM*,-1,1%,?,12,0%
Cn1c(-c2ccc(F)cc2)cnc1NCc1ccccc1,?,20*,-3%,20%,55,0%
O=C(N/N=C/c1ccc(O)cc1)c1csc2c1CCCC2,19%,47*,-1%,18%,57*,-6%
CCc1ccc(N2CC(C(=O)Nc3cccnc3)CC2=O)cc1 (stereo unspecified),-18%,-2,?,.,-5,14%
COc1ccc(-c2noc(Cc3ccccc3OC)n2)cc1,13µM*,23,-32%,13%,44,-8%
CS(=O)(=O)N1CCN(C(=O)NC2CCCCC2)CC1,?,-3,1%,8%,-9,3%
Fc1ccccc1CSc1nnc2ccc(-c3ccncc3)nn12,?,13,.,6%,6,1%
Cc1cccc2[nH]c(CN(C)C(=O)CC3C(=O)NCCN3CC(C)(C)C)nc12 (stereo unspecified),5%,-3,2%,?,10,2%
COCCn1c(C)cc(C(=O)COC(=O)c2ccc(NC(=O)CC#N)cc2)c1C,.,40*,1%,-38%,73*,-8%
O=C(/C=C/c1cc[n+](CC(=O)c2ccc3cccc4c3c2CC4)cc1)c1ccc2cccc3c2c1CC3,-1%,-2,-36%,1%,-2,2%
CCOC(=O)C1CCN(C(=O)/C=C/c2ccc(OC)cc2)CC1,154%,42*,-5%,.,71*,3%
c1cncc(Nc2nc(-c3cccs3)cs2)c1,2.9µM*,63*,-77%,2%,103*,-18%
Fc1ccc(-c2cc3nc(-c4ccccc4)cc(N4CCN(CCN5CCOCC5)CC4)n3n2)cc1,-2%,1,-62%,1µM*,-1,2%
N#Cc1ccc(C23CC4(C2)[C@H](CN(P(=O)(c2ccccc2)c2ccccc2)[C@@H]4c2ccccc2)C3c2ccc(Cl)nc2)cc1 (stereo partly specified),4.1µM*,1,?,4.7µM*,12,2%
O=C(Cn1ncc(Cl)c(Cl)c1=O)N1CCN(Cc2ccccc2)CC1,?,-4,.,?,-20,0%
O=C(Nc1scc(-c2ccc(F)cc2)c1C(=O)O)c1ccco1,.,56*,-138%,27%,92*,-9%
